# Measured values as given in PubChem BioAssay (Tox21).
# “And” between values parts separate entries of the source, which are not always exact repeats. Equal entries are not always repeated. Inconclusive results are not listed. Where a call stands in place of a potency, no number is given. More than one record can exist for a structure, and the calls need not agree. The source made the active and inactive calls. Unless noted, calls come from the whole dose curve; as a rule, active = well fitted curve in the direction sought with a large enough effect in the repeat runs; inconclusive = weak or mixed curves; inactive = no such curve, though single readings can be large; an effect the other way counts as inactive or inconclusive.
# Experiments:
# [1] = qHTS assay to identify small molecule agonists of H2AX (AID 1224845; active = well fitted activation curve with a large enough effect in the signal ratio in the repeat runs, not every such curve was filed as active; the % refers to the signal ratio; note: potency is the fitted concentration of half-maximal effect); conditions: CHO-K1 phospho-H2AX Ser139 HTRF, 3 h; series mostly up to 154 µM
# Method in brief: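 Wild-type CHO-K1 cells, plated overnight, exposed 3hr at 37C to 15 concentrations (0.76% DMSO final). Lysed, then HTRF anti-pH2AX (S139) cryptate and anti-H2AX-d2 antibodies, 24 hr room temperature; 665/620 nm emission read.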
# [2] = qHTS assay to identify small molecule agonists of the hypoxia (HIF-1) signaling pathway (AID 1224846; active = well fitted activation curve with a large enough effect in the signal ratio in the repeat runs, not every such curve was filed as active; the % refers to the signal ratio); conditions: HRE-bla ME-180 cells, beta-lactamase ratio, 17 h; series mostly up to 76.8 µM
# Method in brief: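 Beta-lactamase FRET read-out (CCF4-AM substrate) from ME-180 cells carrying an HRE-driven bla reporter, after 17 hrs compound exposure at 37C/5% CO2. Cells were seeded at 2,000 per well in 0.5% dialyzed FBS medium and preincubated 5 hrs.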
# [3] = qHTS assay to identify small molecule agonists of H2AX - cell viability counter screen (AID 1224847; calls by dose curve; note: nearly all actives have a fitted effect of over 30% in size; note: potency is the fitted concentration of half-maximal effect); conditions: CHO-K1 viability, CellTiter-Glo luminescence, 3 h; series mostly up to 154 µM
# Method in brief: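 Cytotoxicity counter screen in wild-type CHO-K1 cells: a 3 hr compound treatment at 37C across 15 concentrations, followed by CellTiter-Glo luminescence to gauge viable cells.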
# [4] = qHTS assay to identify small molecule agonists of the estrogen related receptor (ERR) signaling pathway from Tox21 library (AID 1224849; calls by dose curve; note: nearly all actives have a fitted effect of over 15% in size); conditions: ERR reporter cell line, ONE-Glo luciferase, 18 h; at 92.4 µM (top of the series) unless noted
# Method in brief: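 Luminescence readout (ONE-Glo, 30 min RT) after 18 h compound exposure at 37 C of NTP-supplied ERR reporter cells; cells were plated 6 h before compound addition by pin tool.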
# [5] = qHTS RealTime-Glo MT Cell Viability Assay in HEK293 cells - 32 hour (AID 1224868); conditions: RealTime-Glo luminescence; series mostly up to 76.8 µM; note: nearly all actives have a fitted effect of over 50% in size; note: potency is the fitted concentration of half-maximal effect
# Method in brief: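 Tox21 10K qHTS, HEK293, 600 cells/well, RealTime-Glo reagent co-dispensed with cells; 5 h preincubation, compound by pintool, 37 C, luminescence at 0–40 h.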
# [6] = qHTS RealTime-Glo MT Cell Viability Assay in HepG2 cells - 40 hour (AID 1224870); conditions: RealTime-Glo luminescence; series mostly up to 76.8 µM; note: nearly all actives have a fitted effect of over 50% in size
# Method in brief: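 HepG2 cells (600/well) mixed with RealTime-Glo MT reagent, settled 5 h at 37 C/5% CO2 before compound addition. Nonlytic NanoLuc luminescence from viable-cell prosubstrate reduction read repeatedly during 40 h treatment at 37 C.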
# [7] = qHTS assay to identify small molecule antagonists of the estrogen related receptor (ERR) signaling pathway from Tox21 library (AID 1224848); conditions: ERR reporter cell line, luciferase antagonist mode, 18 h; series mostly up to 92.4 µM; note: nearly all actives have a fitted effect of over 50% in size; note: potency is the fitted concentration of half-maximal effect
# Method in brief: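 Quantitative high-throughput format: ERR reporter cells (2,000/well) pre-incubated 6 h, treated 18 h at 37 C with compounds in DMSO alongside positive and negative controls, then read by ONE-Glo luminescence.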
# [8] = qHTS RealTime-Glo MT Cell Viability Assay in HepG2 cells - 24 hour (AID 1224867); conditions: RealTime-Glo luminescence; series mostly up to 76.8 µM; note: nearly all actives have a fitted effect of over 50% in size
# Method in brief: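 Cells + NanoLuc/prosubstrate dispensed (600 cells/well) → 5 h at 37 C/5% CO2 → compounds in DMSO transferred → 40 h incubation at 37 C, luminescence read at 0, 8, 16, 24, 32, 40 h.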
# [9] = A CellTox Green Cytotoxicity Assay to monitor cytotoxicity in HEK293 cells - 0 hour (AID 1224869); conditions: CellTox Green fluorescence; series mostly up to 76.8 µM; note: nearly all actives have a fitted effect of over 50% in size
# Method in brief: (§1)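 Read-out: fluorescence of a cell-impermeant cyanine dye staining DNA of dead cells, proportional to cytotoxicity. HEK293, 600 cells/well with reagent, compound (23 nL DMSO) added after 5 h; reads at 0, 8, 16, 24, 32, 40 h.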
# [10] = A CellTox Green Cytotoxicity Assay to monitor cytotoxicity in HEK293 cells - 40 hour (AID 1224871); conditions: CellTox Green fluorescence; series mostly up to 76.8 µM; note: nearly all actives have a fitted effect of over 45% in size; note: potency is the fitted concentration of half-maximal effect
# Method in brief: as §1
SMILES,Potency [1],outcome [2],Potency [3],"activity change, positive = activation [4]",Potency [5],Potency [6],Potency [7],Potency [8],Potency [9],Potency [10]
O=[N+]([O-])c1cc([N+](=O)[O-])c2ccccc2c1,inactive,inactive,inactive,-17.9% (inactive),inactive,inactive,–,–,–,–
CCSC(C)CC1CC(=O)C(/C(CC)=N/OC/C=C/Cl)=C(O)C1 (stereo unspecified),inactive,inactive,inactive,-10.8% [at 42.5 µM] (inactive),inactive,inactive,inactive,inactive,inactive,inactive
N#CCc1ccc(Cl)cc1,inactive,inactive,inactive,1.98% (inactive),inactive,–,inactive,–,inactive,inactive
CCc1ccccc1C,inactive,inactive,inactive,0.837% (inactive),inactive,inactive,inactive,inactive,inactive,inactive
Cl/C=C\CCl,inactive,inactive,inactive,–,inactive,–,inactive,inactive,inactive,inactive
CC(C)(C)c1cc([N+](=O)[O-])cc(C(C)(C)C)c1O,inactive,inactive,50.5 µM (active),-56.9% (inactive),6.92 µM (active),inactive,2.73 µM (active),inactive,inactive,–
Cc1ccc(C(=O)Cl)cc1,inactive,inactive,inactive,–,inactive,inactive,inactive,inactive,inactive,inactive
Cc1cc(C(F)(C(F)(F)F)C(F)(F)F)ccc1NC(=O)c1cccc(I)c1C(=O)NC(C)(C)CS(C)(=O)=O,inactive,inactive,inactive,-22.4% [at 42.5 µM] (inactive),–,inactive,–,inactive,inactive,inactive
Nc1c(Oc2ccccc2)cc(O)c2c1C(=O)c1ccccc1C2=O,inactive,inactive,inactive,–,19 µM (active),inactive,–,inactive,inactive,inactive
COCC(=O)N(c1c(C)cccc1C)[C@H](C)C(=O)OC,inactive,inactive,inactive,-2.81% (inactive),inactive,inactive,inactive,inactive,inactive,inactive
N#CNC#N,inactive,inactive,inactive,–,inactive,inactive,–,inactive,inactive,inactive
CC(C)CC(C)N (stereo unspecified),inactive,inactive,inactive,0.671% (inactive),inactive,inactive,inactive,–,inactive,inactive
BrC(Br)Br,inactive,inactive,inactive,–,inactive,–,inactive,–,inactive,inactive
Cc1cc(C)cc(OP(=O)(Oc2cc(C)cc(C)c2)Oc2cc(C)cc(C)c2)c1,inactive,inactive,inactive,0.886% (inactive),inactive,inactive,inactive,inactive,inactive,inactive
ClC1=C(Cl)[C@]2(Cl)[C@@H]3[C@@H](Cl)[C@H](Cl)C[C@@H]3[C@@]1(Cl)C2(Cl)Cl,inactive,inactive,inactive,–,inactive,inactive,inactive,inactive,–,–
CCOC(=O)OC1=C(c2cc(C)ccc2C)C(=O)NC12CCC(OC)CC2 (stereo unspecified),inactive,inactive,inactive,–,inactive,inactive,–,inactive,inactive,inactive
SCc1ccco1,inactive,inactive,inactive,–,inactive,inactive,–,inactive,inactive,inactive
CCC(C)c1cc(C(C)(C)C)cc(-n2nc3ccccc3n2)c1O (stereo unspecified),inactive,inactive,inactive,–,inactive,inactive,inactive,inactive,inactive,inactive
COP(N)(=S)OC,inactive,inactive,inactive,3.3% (inactive),inactive,inactive,inactive,inactive,inactive,inactive
COC(=O)N(C(=O)N1CO[C@@]2(C(=O)OC)Cc3cc(Cl)ccc3C2=N1)c1ccc(OC(F)(F)F)cc1,inactive,inactive,inactive,-47.5% (inactive),–,inactive,8.35 µM (active),inactive,inactive,inactive
N#CCCSCCC#N,inactive,inactive,inactive,–,inactive,inactive,–,inactive,inactive,inactive
COc1ccc(OC)c(CC(C)N)c1 (stereo unspecified),inactive,inactive,inactive,–,inactive,inactive,–,inactive,inactive,inactive

SMILES,Potency [1],outcome [2],Potency [3],"activity change, positive = activation [4]",Potency [5],Potency [6],Potency [7],Potency [8],Potency [9],Potency [10]
CCCSP(=O)(OCC)SCCC,inactive,inactive,inactive,–,inactive,inactive,–,inactive,inactive,inactive
C[C@]12Cc3nonc3C[C@@H]1CC[C@@H]1[C@@H]2CC[C@@]2(C)[C@H]1CC[C@]2(C)O,inactive,inactive,49.2 µM (active),-58.3% [at 42.5 µM] (inactive),21.3 µM (active),inactive,13.3 µM (active),inactive,inactive,–
ClC1=C(Cl)C2(Cl)C3C(Cl)C(Cl)CC3C1(Cl)C2(Cl)Cl (stereo unspecified),100 µM (active) and 89.8 µM (active),inactive,89.5 µM (active) and 101 µM (active),-78.9% (inactive) and -65.6% (inactive),48.8 µM (active),–,60.9 µM (active) and 54.5 µM (active),–,inactive,48.8 µM (active) and 49 µM (active)
CC(C)(COCC1CO1)COCC1CO1 (stereo unspecified),inactive,inactive,inactive,-8.81% (inactive),inactive,inactive,inactive,inactive,inactive,inactive
ClC1=C(Cl)[C@]2(Cl)[C@@H]3[C@@H](Cl)[C@@H](Cl)C[C@@H]3[C@@]1(Cl)C2(Cl)Cl,inactive,inactive,inactive,–,inactive,inactive,inactive,inactive,inactive,inactive
CCCCCCCCCCBr,inactive,inactive,inactive,1.61% (inactive),inactive,inactive,inactive,inactive,inactive,inactive
CC(C)C(=O)Cl,inactive,inactive,inactive,-0.166% (inactive),inactive,inactive,inactive,inactive,inactive,inactive
CCc1cc(C)cc(CC)c1-c1c(OC(=O)C(C)(C)C)n2n(c1=O)CCOCC2,inactive,inactive,inactive,-10% (inactive),inactive,–,inactive,–,inactive,inactive
CCS(=O)(=O)c1cccnc1S(=O)(=O)NC(=O)Nc1nc(OC)cc(OC)n1,inactive,inactive,inactive,–,inactive,inactive,inactive,inactive,inactive,inactive
COc1ccc(/C(=C/C(=O)N2CCOCC2)c2ccc(Cl)cc2)cc1OC,inactive,inactive,inactive,-10.9% (inactive),–,inactive,inactive,inactive,inactive,inactive
C[C@H]1O[C@@H](O[C@H]2[C@@H](O)C[C@H](O[C@H]3[C@@H](O)C[C@H](O[C@H]4CC[C@@]5(C)[C@H](CC[C@@H]6[C@@H]5CC[C@]5(C)[C@@H](C7=CC(=O)OC7)CC[C@]65O)C4)O[C@@H]3C)O[C@@H]2C)C[C@H](O)[C@@H]1O,inactive,inactive,inactive,-72.7% [at 42.5 µM] (inactive) and -65% [at 42.5 µM] (active),31.1 nM (active) and 95.2 nM (active),inactive,inactive,inactive,inactive,inactive
C[As+](C)(C)CC(=O)[O-],inactive,inactive,inactive,–,inactive,inactive,inactive,inactive,inactive,inactive
Oc1ccc(I)cc1,inactive,inactive,inactive,–,inactive,inactive,–,inactive,inactive,inactive
ClC1=C(Cl)[C@]2(Cl)[C@H]3[C@H]([C@H]4C=C[C@H]3C4)[C@@]1(Cl)C2(Cl)Cl,inactive,inactive,inactive,–,inactive,–,–,inactive,inactive,–
FC(Cl)(Cl)Cl,inactive,inactive,inactive,–,inactive,inactive,–,inactive,inactive,inactive
CC(=[OH+])/C=C(/C)[O-].CC(=[OH+])/C=C(\C)[O-].CC(=[OH+])/C=C(\C)[O-].[Al],inactive,inactive,inactive,–,inactive,inactive,–,–,inactive,inactive
CC(=O)OC1(c2ccccc2)CCN(CCc2ccccc2)CC1,inactive,inactive,–,–,31.6 µM (active),inactive,–,inactive,inactive,–
CC(=O)[O-].[Tl+],inactive,inactive,inactive,–,–,inactive,–,inactive,inactive,inactive
CC(C)OS(C)(=O)=O,inactive,inactive,inactive,–,inactive,inactive,–,inactive,inactive,inactive
COc1cc(N)c(Cl)cc1C(=O)NC1CN2CCC1CC2 (stereo unspecified),inactive,inactive,–,–,inactive,inactive,–,inactive,inactive,inactive
C[C@@H](Oc1ccc(Cl)cc1Cl)C(=O)O,inactive,inactive,inactive,–,inactive,–,–,inactive,inactive,inactive
O=C1NCN(c2ccccc2)C12CCN(CC1COc3ccccc3O1)CC2 (stereo unspecified),inactive,inactive,–,0.381% [at 42.5 µM] (inactive),–,inactive,–,–,inactive,inactive
